Source: PubChem BioAssay
For part of these data: Entries with a potency or affinity are not part of this list. The source made the active and inactive calls. Unless noted, cut-off not given; nearly all actives show IC50 up to about 0.98 µM.

tested on: not listed separately; assay: inhibition of 3D7 malaria parasite growth – strain 3D7 (AID 2306; call rule not given here;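 further: 0% = DMSO wells and 100% = chloroquine plus artemisinin control wells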); conditions: P. falciparum 3D7 erythrocytic growth, LDH absorbance, 72 h; at 2 µM; hits give high values

| SMILES | growth inhibition |
| --- | --- |
| CC(C)c1ccc(C(NC(=O)C2CCCCC2)c2ccc3cccnc3c2O)cc1 (stereo not drawn) | 89% (active) |
| O=C(/C=C/c1ccc(Cl)c(Cl)c1)NCCCCCCN1CCN(C(=O)Nc2ccc(OC(F)F)cc2)CC1 | 91% (active) |
| COc1cc2ncnc(Nc3ccc(Br)c(Cl)c3)c2cc1OC | 101% (active) |
| COc1cccc(C=CC(=O)N(CCN)Cc2ccccc2)c1 | 99% (active) |
| c1cc(COc2ccc(C3=NCCN3)cc2)nc(COc2ccc(C3=NCCN3)cc2)c1 | 100% (active) |
| O=C(Nc1cc(C(F)(F)F)cc(C(F)(F)F)c1)Nc1ccc(Cl)c(Cl)c1 | 101% (active) |
| Cc1cccc2[nH]c(-c3cccc(-c4cccc(NC(=O)Cc5cnc[nH]5)c4)c3)nc12 | 102% (active) |
| Cc1cc(N2CCCC2)nc(Nc2ccc(NC(=O)C3CCCC3)cc2)n1 | 102% (active) |
| CCNC(=O)c1ccc2c(c1)c(C)c(C)n2Cc1ccc(F)cc1 | 93% (active) |
| O=C(c1cc(-c2ccccc2O)on1)N1CCN(C(c2ccccc2)c2ccccc2)CC1 | 97% (active) |
| CCOC(=O)NCC(=O)Nc1cccc(-c2cccc(-c3nc4ccc(C(F)(F)F)cc4[nH]3)c2)c1 | 91% (active) |
| CN1CCCC(CN2CCN(Cc3ccc(-c4ccc(-c5nc6ccccc6[nH]5)s4)cc3)CC2)C1 (stereo not drawn) | 100% (active) |
| Cc1cccc2[nH]c(-c3ccc(-c4cccc(CN5CCC(C(N)=O)CC5)c4)cc3)nc12 | 87% (active) |
| Cc1c(F)cc(C(=O)NC2CC2)cc1-c1ccc2c(cnn2S(=O)(=O)c2cccs2)c1 | 92% (active) |
| CC(C)Nc1cc(C(=O)N[C@@H](Cc2ccccc2)[C@H](O)CNC2CCOCC2)c(F)c(N2CCCCS2(=O)=O)c1 | 98% (active) |
| Cc1cnc(NCC2CCCCC2)nc1NCC(=O)Nc1ccccc1 | 90% (active) |
| FC(F)(F)c1cccc(NC(=S)NN=Cc2ccccn2)c1 | 100% (active) |
| OC1(c2ccc(Br)cc2)CCN(C2CCN(Cc3ccccc3)CC2)CC1 | 100% (active) |
| CCOc1ccc2nc(C)cc(NN=Cc3ccncc3)c2c1 | 99% (active) |
| COc1ccc2nccc([C@@H](O)CN3CCC(NCc4cc5ccccc5o4)CC3)c2c1 | 96% (active) |

| SMILES | growth inhibition |
| --- | --- |
| COc1ccc(C(=O)Nc2ccc3oc(-c4ccc(C(F)(F)F)cc4)cc3c2)cc1CCCN(C)C | 98% (active) |
| CCc1cn(C)c2c(N3CCCC3=O)cc(C(=O)N[C@@H](Cc3ccccc3)[C@H](O)CNC(C)(C)c3cccc(OC)c3)cc12 | 95% (active) |
| O=C(Nc1cccc(-c2ccc(CN3CCCC3)cc2)c1)c1ccc(F)cc1 | 92% (active) |
| CCC(CC)OC(=O)C(C)c1cccc(C(=O)c2ccccc2)c1 (stereo not drawn) | 93% (active) |
| N#Cc1ccc2c(c1)CCN(CCC1CCC(NC(=O)/C=C/c3cnc4ccccc4c3)CC1)CC2 (stereo not drawn) | 87% (active) |
| CN1CCC(N2CCN(Cc3ccc(-c4cccc(-c5nc6ccc(F)cc6[nH]5)c4)cc3)CC2)CC1 | 101% (active) |
| CC(C)(C)c1ccc2nc(-c3ccc(C(=O)NCc4cccc(C(F)(F)F)c4)cc3)[nH]c2c1 | 98% (active) |
| CCN1CCN(c2cc(C)c3cc(NC(=O)c4cccc([N+](=O)[O-])c4)ccc3n2)CC1 | 99% (active) |
| N=C(N)c1cc(Cl)cc(NC(=O)Nc2cc(Cl)cc(C(=N)N)c2)c1 | 92% (active) |
| N#Cc1ccc2c(c1)CCN(CCC1CCC(NC(=O)Nc3ccncc3)CC1)C2 (stereo not drawn) | 85% (active) |
| CCc1ccc(NC(=O)C=NN=C(N)N)cc1 | 100% (active) |
| Cc1ccn2c(N(Cc3ccccc3)C(=O)c3ccc(Cl)c(Cl)c3)c(-c3ccccc3)nc2c1 | 95% (active) |
| O=C(c1cccc(COc2ccc3c(c2)CCN(C2CCCC2)CC3)c1)N1CCN(c2ccncc2)CC1 | 100% (active) |
| CCCCCCCN1CC[C@H](CC(=O)Nc2ccnc3ccc(OC)cc23)[C@@H](CC)C1 | 101% (active) |
| CCCCCCN1CCC(NCc2ccc(OCCN3CCCC3)cc2)CC1 | 101% (active) |
| COc1cccc2cc(C(=O)N[C@@H](CC(C)C)C(=O)N[C@H](/C=N/NC(=O)OC(C)(C)C)CC(C)C)oc12 | 88% (active) |
| OC(CNCc1cccc(Oc2ccc(Cl)cc2)c1)c1cccc(C(F)(F)F)c1 (stereo not drawn) | 94% (active) |
| COc1ccc(-c2ccc(NC(=O)c3cccc(C#N)c3)cc2)cc1CN1CCNCC1 | 101% (active) |
| COC(=O)CNC(c1ccccc1)c1cc(Br)ccc1NC(=O)c1ccccc1Br (stereo not drawn) | 99% (active) |

biological target: Calcium-dependent protein kinase 1 (Plasmodium falciparum (isolate 3D7)) (UniProt P62344); assay: PfCDPK1 kinase inhibitors, biochemical, TCAMS library (AID 1159585); conditions: recombinant PfCDPK1, Kinase-Glo ATP depletion luminescence;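 further: inhibitors leave more ATP so luminescence rises with inhibition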
Sequence (P62344 whole entry, looked up): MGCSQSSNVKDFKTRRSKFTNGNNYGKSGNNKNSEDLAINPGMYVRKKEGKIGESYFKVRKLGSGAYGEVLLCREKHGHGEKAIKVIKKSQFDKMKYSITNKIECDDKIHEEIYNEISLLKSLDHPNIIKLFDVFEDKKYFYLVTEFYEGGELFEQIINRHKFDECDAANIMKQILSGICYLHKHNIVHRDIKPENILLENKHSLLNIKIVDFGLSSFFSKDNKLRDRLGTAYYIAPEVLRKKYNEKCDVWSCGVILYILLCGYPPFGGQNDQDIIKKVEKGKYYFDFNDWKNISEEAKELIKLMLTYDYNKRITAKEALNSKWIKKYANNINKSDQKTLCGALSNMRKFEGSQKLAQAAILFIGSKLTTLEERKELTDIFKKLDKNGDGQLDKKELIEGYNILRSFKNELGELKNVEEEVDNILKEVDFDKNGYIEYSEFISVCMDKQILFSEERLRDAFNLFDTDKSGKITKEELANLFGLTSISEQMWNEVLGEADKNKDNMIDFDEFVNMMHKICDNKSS

| SMILES | outcome |
| --- | --- |
| CC(C)c1ccc(C(NC(=O)C2CCCCC2)c2ccc3cccnc3c2O)cc1 (stereo not drawn) | inactive |
| O=C(/C=C/c1ccc(Cl)c(Cl)c1)NCCCCCCN1CCN(C(=O)Nc2ccc(OC(F)F)cc2)CC1 | inactive |
| COc1cc2ncnc(Nc3ccc(Br)c(Cl)c3)c2cc1OC | inactive |
| COc1cccc(C=CC(=O)N(CCN)Cc2ccccc2)c1 | inactive |
| c1cc(COc2ccc(C3=NCCN3)cc2)nc(COc2ccc(C3=NCCN3)cc2)c1 | inactive |
| O=C(Nc1cc(C(F)(F)F)cc(C(F)(F)F)c1)Nc1ccc(Cl)c(Cl)c1 | inactive |
| Cc1cccc2[nH]c(-c3cccc(-c4cccc(NC(=O)Cc5cnc[nH]5)c4)c3)nc12 | inactive |
| Cc1cc(N2CCCC2)nc(Nc2ccc(NC(=O)C3CCCC3)cc2)n1 | inactive |
| CCNC(=O)c1ccc2c(c1)c(C)c(C)n2Cc1ccc(F)cc1 | inactive |
| O=C(c1cc(-c2ccccc2O)on1)N1CCN(C(c2ccccc2)c2ccccc2)CC1 | inactive |
| CCOC(=O)NCC(=O)Nc1cccc(-c2cccc(-c3nc4ccc(C(F)(F)F)cc4[nH]3)c2)c1 | inactive |
| CN1CCCC(CN2CCN(Cc3ccc(-c4ccc(-c5nc6ccccc6[nH]5)s4)cc3)CC2)C1 (stereo not drawn) | inactive |
| Cc1cccc2[nH]c(-c3ccc(-c4cccc(CN5CCC(C(N)=O)CC5)c4)cc3)nc12 | inactive |
| Cc1c(F)cc(C(=O)NC2CC2)cc1-c1ccc2c(cnn2S(=O)(=O)c2cccs2)c1 | inactive |
| CC(C)Nc1cc(C(=O)N[C@@H](Cc2ccccc2)[C@H](O)CNC2CCOCC2)c(F)c(N2CCCCS2(=O)=O)c1 | inactive |
| Cc1cnc(NCC2CCCCC2)nc1NCC(=O)Nc1ccccc1 | inactive |
| FC(F)(F)c1cccc(NC(=S)NN=Cc2ccccn2)c1 | inactive |
| OC1(c2ccc(Br)cc2)CCN(C2CCN(Cc3ccccc3)CC2)CC1 | inactive |
| CCOc1ccc2nc(C)cc(NN=Cc3ccncc3)c2c1 | inactive |
| COc1ccc2nccc([C@@H](O)CN3CCC(NCc4cc5ccccc5o4)CC3)c2c1 | inactive |

| SMILES | outcome |
| --- | --- |
| COc1ccc(C(=O)Nc2ccc3oc(-c4ccc(C(F)(F)F)cc4)cc3c2)cc1CCCN(C)C | inactive |
| CCc1cn(C)c2c(N3CCCC3=O)cc(C(=O)N[C@@H](Cc3ccccc3)[C@H](O)CNC(C)(C)c3cccc(OC)c3)cc12 | inactive |
| O=C(Nc1cccc(-c2ccc(CN3CCCC3)cc2)c1)c1ccc(F)cc1 | inactive |
| CCC(CC)OC(=O)C(C)c1cccc(C(=O)c2ccccc2)c1 (stereo not drawn) | inactive |
| N#Cc1ccc2c(c1)CCN(CCC1CCC(NC(=O)/C=C/c3cnc4ccccc4c3)CC1)CC2 (stereo not drawn) | inactive |
| CN1CCC(N2CCN(Cc3ccc(-c4cccc(-c5nc6ccc(F)cc6[nH]5)c4)cc3)CC2)CC1 | inactive |
| CC(C)(C)c1ccc2nc(-c3ccc(C(=O)NCc4cccc(C(F)(F)F)c4)cc3)[nH]c2c1 | inactive |
| CCN1CCN(c2cc(C)c3cc(NC(=O)c4cccc([N+](=O)[O-])c4)ccc3n2)CC1 | inactive |
| N=C(N)c1cc(Cl)cc(NC(=O)Nc2cc(Cl)cc(C(=N)N)c2)c1 | inactive |
| N#Cc1ccc2c(c1)CCN(CCC1CCC(NC(=O)Nc3ccncc3)CC1)C2 (stereo not drawn) | inactive |
| CCc1ccc(NC(=O)C=NN=C(N)N)cc1 | inactive |
| Cc1ccn2c(N(Cc3ccccc3)C(=O)c3ccc(Cl)c(Cl)c3)c(-c3ccccc3)nc2c1 | inactive |
| O=C(c1cccc(COc2ccc3c(c2)CCN(C2CCCC2)CC3)c1)N1CCN(c2ccncc2)CC1 | inactive |
| CCCCCCCN1CC[C@H](CC(=O)Nc2ccnc3ccc(OC)cc23)[C@@H](CC)C1 | inactive |
| CCCCCCN1CCC(NCc2ccc(OCCN3CCCC3)cc2)CC1 | inactive |
| COc1cccc2cc(C(=O)N[C@@H](CC(C)C)C(=O)N[C@H](/C=N/NC(=O)OC(C)(C)C)CC(C)C)oc12 | inactive |
| OC(CNCc1cccc(Oc2ccc(Cl)cc2)c1)c1cccc(C(F)(F)F)c1 (stereo not drawn) | inactive |
| COc1ccc(-c2ccc(NC(=O)c3cccc(C#N)c3)cc2)cc1CN1CCNCC1 | inactive |
| COC(=O)CNC(c1ccccc1)c1cc(Br)ccc1NC(=O)c1ccccc1Br (stereo not drawn) | inactive |
